Measurements as given in PubChem BioAssay AID1159580 (chemical genetic matrix, 2015).
Out of some 5,500 compounds screened, about 2,000 (36%) were called active. Another 18% or so got no clear call; they are omitted. Rule as the data show it: active = normalized growth mostly below about 0.91 (no sharp cut-off); inconclusive = no clear call, values can overlap the other calls; inactive = mostly above about 0.92. Some of the results follow.

Assay: chemical genetic growth profiling, strain panel (AID 1159580);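 also: tested at 20 µM; growth read once vehicle control cultures reached saturation at 30 °C; 1 = growth at the plate median or of vehicle wells; lower values mean less growth of the strain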
Conditions: growth OD
[1] = S. cerevisiae deletion strains, locus YAL013W, strain DEP1, active compounds read low
[2] = S. cerevisiae deletion strains, locus YAL040C, strain CLN3, active compounds read low
[3] = S. cerevisiae deletion strains, locus YCL061C, strain MRC1 (second series), active compounds read low
[4] = S. cerevisiae deletion strains, locus YDR150W, strain NUM1, active compounds read low
[5] = S. cerevisiae deletion strains, locus YDR363W, strain ESC2, active compounds read low
[6] = S. cerevisiae deletion strains, locus YER002W, strain NOP16, active compounds read low
[7] = S. cerevisiae deletion strains, locus YGR078C, strain PAC10, active compounds read low
[8] = S. cerevisiae deletion strains, locus YGR229C, strain SMI1, active compounds read low
[9] = S. cerevisiae deletion strains, locus YMR263W, strain SAP30, active compounds read low
[10] = S. cerevisiae deletion strains, locus YMR307W, strain GAS1, active compounds read low
[11] = S. cerevisiae deletion strains, locus YNL153C, strain GIM3, active compounds read low
[12] = S. cerevisiae deletion strains, locus YNL175C, strain NOP13, active compounds read low
[13] = S. cerevisiae deletion strains, locus YNL197C, strain WHI3, active compounds read low
[14] = S. cerevisiae deletion strains, locus YNL224C, strain SQS1, active compounds read low
[15] = S. cerevisiae deletion strains, locus YNL322C, strain KRE1, active compounds read low
[16] = S. cerevisiae deletion strains, locus YOR083W, strain WHI5 (second series), active compounds read low
[17] = S. cerevisiae deletion strains, locus YPL055C, strain LGE1, active compounds read low
[18] = S. cerevisiae deletion strains, locus YPL241C, strain CIN2, active compounds read low
[19] = S. cerevisiae deletion strains, locus YHR030C, strain SLT2, active compounds read low
[20] = S. cerevisiae deletion strains, locus YHR079C, strain IRE1, active compounds read low
[21] = S. cerevisiae deletion strains, locus YJL095W, strain BCK1, active compounds read low
[22] = S. cerevisiae deletion strains, locus YJR066W, strain TOR1, active compounds read low
[23] = S. cerevisiae deletion strains, locus YLR113W, strain HOG1, active compounds read low
[24] = S. cerevisiae deletion strains, locus YNL183C, strain NPR1, active compounds read low
[25] = S. cerevisiae deletion strains, locus YOR231W, strain MKK1, active compounds read low
[26] = S. cerevisiae deletion strains, locus YPL256C, strain CLN2, active compounds read low
[27] = S. cerevisiae deletion strains, locus YJR075W, strain HOC1, active compounds read low

Measured: normalized growth

CCC(CO)NC(=O)C1C=C2c3cccc4c3c(cn4C)CC2N(C)C1 (stereo not drawn)
inactive: [1] 0.988 | [2] 1.08 | [3] 0.999 | [4] 1 | [5] 0.972 | [6] 0.998 | [7] 1 | [8] 0.999 | [9] 0.994 | [10] 0.962 | S. cerevisiae deletion strains, locus YNL128W, strain TEP1, active compounds read low 1.02 | [11] 1 | [12] 0.987 | [13] 1.02 | [14] 1 | [15] 0.989 | [16] 0.988 | [17] 0.997 | [18] 1

Nc1ccc(S(=O)(=O)O)cc1
inactive: [19] 0.992 | [20] 0.987 | [21] 0.998 | [22] 0.966 | [23] 0.976 | [24] 0.939 | [25] 1.01 | [26] 0.97

CC[C@]1(O)CC2CN(CCc3c([nH]c4ccccc34)[C@@](C(=O)OC)(c3cc4c(cc3OC)N(C=O)[C@H]3[C@@](O)(C(=O)OC)[C@H](OC(C)=O)[C@]5(CC)C=CCN6CC[C@]43[C@@H]65)C2)C1 (stereo partly drawn)
inactive: S. cerevisiae deletion strains, locus YAL021C, strain ccr4, active compounds read low 1 | S. cerevisiae deletion strains, locus YAL026C, strain drs2, active compounds read low 0.984 | S. cerevisiae deletion strains, locus YAL030W, strain snc1, active compounds read low 0.993 | S. cerevisiae deletion strains, locus YBL061C, strain skt5, active compounds read low 1 | S. cerevisiae deletion strains, locus YBR009C, strain hhf1, active compounds read low 0.988 | S. cerevisiae deletion strains, locus YBR023C, strain chs3, active compounds read low 0.999 | S. cerevisiae deletion strains, locus YBR171W, strain sec66, active compounds read low 0.978 | S. cerevisiae deletion strains, locus YBR231C, strain swc5, active compounds read low 1.01 | S. cerevisiae deletion strains, locus YBR279W, strain paf1, active compounds read low 0.989 | S. cerevisiae deletion strains, locus YCL011C, strain gbp2, active compounds read low 1.01 | S. cerevisiae deletion strains, locus YCL016C, strain dcc1, active compounds read low 1.03 | S. cerevisiae deletion strains, locus YCL061C, strain MRC1, active compounds read low 0.971 | S. cerevisiae deletion strains, locus YCL069W, strain vba3, active compounds read low 0.968 | S. cerevisiae deletion strains, locus YCR088W, strain abp1, active compounds read low 0.986 | S. cerevisiae deletion strains, locus YDL005C, strain med2, active compounds read low 0.985 | S. cerevisiae deletion strains, locus YDL040C, strain nat1, active compounds read low 0.988 | S. cerevisiae deletion strains, locus YDR001C, strain nth1, active compounds read low 1 | S. cerevisiae deletion strains, locus YDR069C, strain doa4, active compounds read low 0.984 | S. cerevisiae deletion strains, locus YDR137W, strain rgp1, active compounds read low 0.989 | S. cerevisiae deletion strains, locus YDR159W, strain sac3, active compounds read low 0.994 | S. cerevisiae deletion strains, locus YDR195W, strain ref2 0.978 | S. cerevisiae deletion strains, locus YDR297W, strain sur2, active compounds read low 0.982 | S. cerevisiae deletion strains, locus YDR334W, strain swr1, active compounds read low 0.937 | S. cerevisiae deletion strains, locus YDR335W, strain msn5, active compounds read low 0.977 | S. cerevisiae deletion strains, locus YDR392W, strain spt3, active compounds read low 0.987 | S. cerevisiae deletion strains, locus YEL003W, strain gim4, active compounds read low 0.972 | S. cerevisiae deletion strains, locus YEL037C, strain rad23, active compounds read low 0.981 | S. cerevisiae deletion strains, locus YEL061C, strain CIN8 (second series), active compounds read low 0.968 | S. cerevisiae deletion strains, locus YER015W, strain faa2, active compounds read low 0.997 | S. cerevisiae deletion strains, locus YER016W, strain bim1, active compounds read low 0.989 | S. cerevisiae deletion strains, locus YER111C, strain swi4, active compounds read low 0.989 | S. cerevisiae deletion strains, locus YER155C, strain BEM2 (second series), active compounds read low 0.962 | S. cerevisiae deletion strains, locus YFR010W, strain ubp6, active compounds read low 0.94 | S. cerevisiae deletion strains, locus YGL167C, strain pmr1, active compounds read low 0.972 | S. cerevisiae deletion strains, locus YGL173C, strain kem1, active compounds read low 0.996 | S. cerevisiae deletion strains, locus YGL227W, strain vid30, active compounds read low 0.985 | S. cerevisiae deletion strains, locus YGL240W, strain doc1, active compounds read low 0.966 | S. cerevisiae deletion strains, locus YGL253W, strain hxk2, active compounds read low 1.02 | S. cerevisiae deletion strains, locus YHR013C, strain ard1, active compounds read low 1 | S. cerevisiae deletion strains, locus YHR027C, strain rpn1, active compounds read low 0.992 | [19] 0.972 | [20] 0.97 | S. cerevisiae deletion strains, locus YHR142W, strain chs7, active compounds read low 1.04 | S. cerevisiae deletion strains, locus YJL092W, strain hpr5, active compounds read low 0.973 | S. cerevisiae deletion strains, locus YJL095W, strain BCK1 (second series), active compounds read low 0.988 | [21] 0.958 | S. cerevisiae deletion strains, locus YJL115W, strain asf1, active compounds read low 0.981 | S. cerevisiae deletion strains, locus YJL129C, strain trk1, active compounds read low 1.01 | S. cerevisiae deletion strains, locus YJL154C, strain vps35, active compounds read low 0.972 | S. cerevisiae deletion strains, locus YJL164C, strain tpk1, active compounds read low 0.986 | S. cerevisiae deletion strains, locus YJL166W, strain qcr8, active compounds read low 0.998 | [22] 0.939 | S. cerevisiae deletion strains, locus YKL160W, strain elf1, active compounds read low 1.03 | S. cerevisiae deletion strains, locus YKR026C, strain gcn3, active compounds read low 0.982 | S. cerevisiae deletion strains, locus YKR091W, strain srl3, active compounds read low 0.999 | S. cerevisiae deletion strains, locus YLL001W, strain dnm1, active compounds read low 1.01 | S. cerevisiae deletion strains, locus YLL026W, active compounds read low 0.992 | S. cerevisiae deletion strains, locus YLL041C, strain sdh2, active compounds read low 0.992 | S. cerevisiae deletion strains, locus YLR027C, strain aat2, active compounds read low 0.991 | [23] 0.936 | S. cerevisiae deletion strains, locus YLR221C, strain rsa3, active compounds read low 0.981 | S. cerevisiae deletion strains, locus YLR258W, strain gsy2, active compounds read low 0.994 | S. cerevisiae deletion strains, locus YLR262C, strain YPT6 (second series), active compounds read low 0.954 | S. cerevisiae deletion strains, locus YLR320W, strain mms22, active compounds read low 0.985 | S. cerevisiae deletion strains, locus YLR342W, strain FKS1, active compounds read low 0.984 | S. cerevisiae deletion strains, locus YLR357W, strain rsc2, active compounds read low 0.92 | S. cerevisiae deletion strains, locus YLR370C, strain arc18, active compounds read low 1.01 | S. cerevisiae deletion strains, locus YLR384C, strain iki3, active compounds read low 1.01 | S. cerevisiae deletion strains, locus YML120C, strain ndi1, active compounds read low 0.964 | S. cerevisiae deletion strains, locus YMR058W, strain fet3, active compounds read low 0.982 | S. cerevisiae deletion strains, locus YMR125W, strain sto1, active compounds read low 0.926 | S. cerevisiae deletion strains, locus YMR129W, active compounds read low 0.994 | S. cerevisiae deletion strains, locus YMR205C, strain PFK2, active compounds read low 1.01 | S. cerevisiae deletion strains, locus YMR231W, strain pep5, active compounds read low 0.986 | S. cerevisiae deletion strains, locus YNL071W, strain lat1, active compounds read low 0.973 | [24] 0.933 | S. cerevisiae deletion strains, locus YNL209W, strain ssb2, active compounds read low 1 | S. cerevisiae deletion strains, locus YNL248C, strain rpa49, active compounds read low 0.991 | S. cerevisiae deletion strains, locus YNL322C, strain KRE1 (second series), active compounds read low 0.975 | S. cerevisiae deletion strains, locus YNR049C, strain mso1, active compounds read low 0.975 | S. cerevisiae deletion strains, locus YOR001W, strain rrp6, active compounds read low 0.945 | S. cerevisiae deletion strains, locus YOR070C, strain gyp1, active compounds read low 0.999 | S. cerevisiae deletion strains, locus YOR080W, strain dia2, active compounds read low 0.996 | S. cerevisiae deletion strains, locus YOR083W, strain WHI5, active compounds read low 1.01 | S. cerevisiae deletion strains, locus YOR106W, strain vam3, active compounds read low 0.998 | [25] 0.964 | S. cerevisiae deletion strains, locus YOR265W, strain rbl2, active compounds read low 0.989 | S. cerevisiae deletion strains, locus YOR270C, strain vph1, active compounds read low 1.04 | S. cerevisiae deletion strains, locus YOR290C, strain snf2, active compounds read low 1.02 | S. cerevisiae deletion strains, locus YPL051W, strain arl3, active compounds read low 1.01 | S. cerevisiae deletion strains, locus YPL078C, strain atp4, active compounds read low 1.04 | S. cerevisiae deletion strains, locus YPL106C, strain sse1, active compounds read low 0.953 | S. cerevisiae deletion strains, locus YPL240C, strain hsp82, active compounds read low 0.952 | [26] 1.05

Oc1ccc2c3c1O[C@H]1c4oc5ccccc5c4C[C@@]4(O)C(C2)N(CC2CC2)CCC314 (stereo partly drawn)
inactive: [2] 1.01 | [3] 1 | [5] 0.994 | [6] 0.988 | [27] 0.99 | [10] 0.988 | [12] 1.01 | [13] 1.01 | [14] 1 | [15] 0.993 | [16] 1.01 | [17] 0.975

O=C(O)c1cc(C(F)(F)F)ccc1F
inactive: [1] 0.999 | S. cerevisiae deletion strains, locus YBR229C, strain ROT2, active compounds read low 0.982 | S. cerevisiae deletion strains, locus YDL101C, strain DUN1, active compounds read low 0.961 | S. cerevisiae deletion strains, locus YDL134C, strain PPH21, active compounds read low 0.989 | [4] 1 | S. cerevisiae deletion strains, locus YEL061C, strain CIN8, active compounds read low 0.997 | [7] 0.975 | [8] 1 | [19] 0.964 | S. cerevisiae deletion strains, locus YHR087W, strain rtc3, active compounds read low 0.973 | S. cerevisiae deletion strains, locus YJL187C, strain SWE1, active compounds read low 0.998 | S. cerevisiae deletion strains, locus YJR043C, strain POL32, active compounds read low 0.995 | [27] 1 | S. cerevisiae deletion strains, locus YKL190W, strain CNB1, active compounds read low 1 | S. cerevisiae deletion strains, locus YLR039C, strain RIC1, active compounds read low 0.991 | S. cerevisiae deletion strains, locus YLR058C, strain SHM2 (second series), active compounds read low 0.983 | S. cerevisiae deletion strains, locus YLR085C, strain ARP6, active compounds read low 1.02 | S. cerevisiae deletion strains, locus YLR262C, strain YPT6, active compounds read low 0.979 | S. cerevisiae deletion strains, locus YML094W, strain GIM5, active compounds read low 0.916 | S. cerevisiae deletion strains, locus YMR219W, strain ESC1, active compounds read low 0.999 | [9] 1.01 | [11] 1.02 | S. cerevisiae deletion strains, locus YNL298W, strain CLA4 (second series), active compounds read low 0.996 | [15] 0.99 | S. cerevisiae deletion strains, locus YNR030W, strain Alg12, active compounds read low 0.982 | S. cerevisiae deletion strains, locus YOL006C, strain TOP1, active compounds read low 0.987 | [17] 1.01 | [18] 0.929 | S. cerevisiae deletion strains, locus YPR135W, strain CTF4, active compounds read low 0.905 | S. cerevisiae strains, strain wild type, active compounds read low 0.979
